Calb FLC: C. albicans growth modulation with fluconazole. C. albicans CaCi-2 (fluconazole-resistant clinical isolate) + fluconazole, Alamar Blue growth, 48 h. growth inhibition, % (concentration not given with the values). hit rate 0.57% among 300,000. AID 1979;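 active = growth inhibition above about 58% in most replicates, limit read from the data, passing the limit was not always enough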;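 note: all wells also contain fluconazole at 8 µg/ml as a sub-toxic cotreatment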
Rin1-Abl PPI inh: inhibitors of human Rin1-Abl protein interaction | P00519+Q13671 | TR-FRET Rin1/Abl binding, biochemical | inhibition, % at 7.35 µM | hit rate 0.4% among 360,000 | AID 588664; in the data active = inhibition above about 5%, passing the limit was not always enough
Target sequence (P00519 whole entry, looked up): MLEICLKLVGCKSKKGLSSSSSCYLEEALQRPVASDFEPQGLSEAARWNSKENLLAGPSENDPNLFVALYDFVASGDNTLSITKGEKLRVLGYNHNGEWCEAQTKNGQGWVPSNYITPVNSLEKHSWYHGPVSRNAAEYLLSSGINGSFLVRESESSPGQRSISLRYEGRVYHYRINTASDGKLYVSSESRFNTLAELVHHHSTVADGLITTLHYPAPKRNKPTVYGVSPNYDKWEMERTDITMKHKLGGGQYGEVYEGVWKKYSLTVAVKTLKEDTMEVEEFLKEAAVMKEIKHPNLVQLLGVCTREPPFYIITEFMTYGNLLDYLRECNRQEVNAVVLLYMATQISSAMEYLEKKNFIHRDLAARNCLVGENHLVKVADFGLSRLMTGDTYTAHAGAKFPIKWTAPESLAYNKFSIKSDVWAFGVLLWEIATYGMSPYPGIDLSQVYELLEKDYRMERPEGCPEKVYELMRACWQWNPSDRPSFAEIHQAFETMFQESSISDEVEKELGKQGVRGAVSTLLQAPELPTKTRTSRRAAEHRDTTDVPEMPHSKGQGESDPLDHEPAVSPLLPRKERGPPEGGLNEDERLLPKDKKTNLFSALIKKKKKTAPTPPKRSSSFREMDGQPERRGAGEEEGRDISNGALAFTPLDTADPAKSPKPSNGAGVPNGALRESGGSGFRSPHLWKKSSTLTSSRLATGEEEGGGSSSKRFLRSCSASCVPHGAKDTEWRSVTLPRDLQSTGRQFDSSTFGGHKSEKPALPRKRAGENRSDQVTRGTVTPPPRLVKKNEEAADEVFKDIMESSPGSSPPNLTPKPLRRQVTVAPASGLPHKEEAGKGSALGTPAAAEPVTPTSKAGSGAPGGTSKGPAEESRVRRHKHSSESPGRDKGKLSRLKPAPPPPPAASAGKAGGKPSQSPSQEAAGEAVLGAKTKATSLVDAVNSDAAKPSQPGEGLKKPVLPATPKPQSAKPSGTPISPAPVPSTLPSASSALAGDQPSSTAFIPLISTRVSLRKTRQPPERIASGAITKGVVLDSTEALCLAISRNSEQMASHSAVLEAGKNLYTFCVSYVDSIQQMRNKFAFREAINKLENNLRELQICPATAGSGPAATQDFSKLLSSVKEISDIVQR
Target sequence (Q13671 whole entry, looked up): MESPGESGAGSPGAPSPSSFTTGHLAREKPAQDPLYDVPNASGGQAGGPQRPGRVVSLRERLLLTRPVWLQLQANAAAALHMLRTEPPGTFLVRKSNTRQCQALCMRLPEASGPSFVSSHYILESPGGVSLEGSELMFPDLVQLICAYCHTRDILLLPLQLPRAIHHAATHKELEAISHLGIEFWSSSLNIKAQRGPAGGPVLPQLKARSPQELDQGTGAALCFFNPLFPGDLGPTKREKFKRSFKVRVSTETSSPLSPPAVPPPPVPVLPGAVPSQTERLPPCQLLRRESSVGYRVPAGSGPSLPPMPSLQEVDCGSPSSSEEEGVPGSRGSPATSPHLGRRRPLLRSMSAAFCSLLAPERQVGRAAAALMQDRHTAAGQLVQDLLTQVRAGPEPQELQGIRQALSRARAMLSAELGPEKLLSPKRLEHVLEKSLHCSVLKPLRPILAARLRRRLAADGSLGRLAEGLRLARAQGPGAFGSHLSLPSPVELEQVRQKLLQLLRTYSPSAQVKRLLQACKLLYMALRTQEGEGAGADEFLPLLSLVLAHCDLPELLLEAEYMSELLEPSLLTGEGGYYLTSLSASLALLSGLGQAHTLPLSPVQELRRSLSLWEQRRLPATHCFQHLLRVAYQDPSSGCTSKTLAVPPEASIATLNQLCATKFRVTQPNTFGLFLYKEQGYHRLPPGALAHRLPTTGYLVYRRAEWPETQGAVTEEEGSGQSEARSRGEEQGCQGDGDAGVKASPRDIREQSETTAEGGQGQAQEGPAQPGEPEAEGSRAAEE
PfM18AAP inh-1: blocks P. falciparum M18 aspartyl aminopeptidase. recombinant PfM18AAP, H-Glu-NHMec fluorogenic cleavage. inhibition, % at 7.35 µM. hit rate 1.2% among 290,000. AID 1822;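 active = inhibition above the campaign mean inhibition over all tested compounds plus 3 SD, cut at about 28% in these data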
CTSL1 counter-1: cathepsin L1 inhibition, PFM18AAP counter-screen; hit rate 0.49% among 300,000; recombinant F. hepatica cathepsin L1, Z-Leu-Arg-MCA fluorescence; inhibition, % at 5.96 µM;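 active = inhibition above the mean of all tested compounds plus 3 SD, set per screening campaign, cut at about 17% in these data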
PfM18AAP inh-2: PfM18AAP inhibition, confirmation | shares compounds with PfM18AAP inh-1 | hit rate 28% among 2,400 | inhibition, % at 7.35 µM | recombinant PfM18AAP, H-Glu-NHMec fluorogenic cleavage | AID 2170;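 active = mean inhibition over replicate wells above the hit cutoff set for the earlier primary screen, cut at about 29% in these data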
CTSL1 counter-2: counter-screen for PFM18AAP inhibitors: confirmation of human cathepsin L inhibitors | shares compounds with PfM18AAP inh-1 | purified cathepsin L1, Z-Leu-Arg-MCA fluorescence | inhibition, % at 5.96 µM | 2,400 tested, under 10 active;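 active = average inhibition across replicates above the hit cutoff set in the earlier primary screen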
Numbers stand for hits; 0 = inactive; ? = inconclusive; - = no result given. Only some compounds are listed: those with a hit (about 2.1% of all), similar ones and a draw of the others.

SMILES	Calb FLC	Rin1-Abl PPI inh	PfM18AAP inh-1	CTSL1 counter-1	PfM18AAP inh-2	CTSL1 counter-2
O=C(COc1cccc(C(F)(F)F)c1)N1CCN(c2ccc(O)cc2)CC1	0	0	33	0	0	0
COc1cc([N+](=O)[O-])ccc1-c1ccc(/C=N\n2cnnc2)o1	0	0	44	-	0	0
Cn1c(=O)[nH]c(=O)c2c1[nH]c(=S)n2CCCc1ccccc1	0	0	58	-	41	0
Cc1ccc(NC(=O)c2cc(S(=O)(=O)N(C)C)ccc2N2CCCC2)cc1F	0	0	0	0	-	-
N#Cc1c(-c2ccccc2)cc(-c2ccccc2)nc1SCC(=O)NCC(=O)O	0	0	38	0	0	0
O=c1[nH][nH]c(=S)n1-c1ccccc1C(F)(F)F	-	-	61	-	0	0
COCCCNC(=S)NNC(=O)c1ccccn1	0	0	0	0	-	-
COc1ccc(C(=O)Oc2ccc[nH]c2=O)cc1	0	0	0	0	-	-
CCN(CC)c1ccc2c(c1)CCCN2	0	-	32	0	0	0
NNc1nc2ccc(Cl)cc2s1	0	0	0	0	-	-
O=C(NC1CCSc2ccccc21)c1cccc([N+](=O)[O-])c1 (centres undefined)	0	0	0	0	-	-
CCOC(=O)Cn1ccc(NC(=O)c2ccc3c(c2)OCO3)n1	0	0	0	0	-	-
CCOC(=O)Cc1nnc(NC(=O)c2ccccc2OCC)s1	0	0	0	0	-	-
CC(/C=N/N1C(=O)CSC1=S)=C\c1ccccc1	0	0	42	0	0	0
CN1C(=O)C(=C2CCCCCC2)SC1=S	0	0	0	0	-	-
Cc1ccc(C2=C(O)C(=O)C(c3ccc(C)cc3)=C(O)C2=O)cc1	-	0	-	-	-	-
Cc1sc2nc(CSc3ncn[nH]3)[nH]c(=O)c2c1C	0	0	72	0	71	0
O=S(=O)(O)c1cc(O)c2c(O)c(N=Nc3cc(Cl)ccc3O)c(S(=O)(=O)O)cc2c1	85	11	45	0	29	0
COCCCNC1=C(Cl)C(=O)c2ccccc2C1=O	0	0	0	0	-	-
O=C(CNC(=O)c1ccccc1)NCC(=O)OCC(=O)c1ccc([N+](=O)[O-])cc1	0	0	39.6	0	0	0
COc1cc(/C=N/n2c(-c3ccccc3)n[nH]c2=S)cc(OC)c1O	0	0	32	0	0	0
CN1C(=O)N(c2cccc3ccccc23)C(n2cncn2)C1(C)C (centres undefined)	0	0	81	0	77	0
COc1ccc(C)cc1NC(=O)NNC(=O)c1ccoc1C	0	0	47	0	0	0
Nc1nc(Nc2ccc(Cl)cc2)n[nH]1	0	0	32	0	0	0
COC(=O)c1cc(OC)c(OC)c(OC)c1[N+](=O)[O-]	0	0	0	0	-	-
SMILES	Calb FLC	Rin1-Abl PPI inh	PfM18AAP inh-1	CTSL1 counter-1	PfM18AAP inh-2	CTSL1 counter-2
CCN(c1ccccc1)S(=O)(=O)c1ccc(C(=O)NNC(=O)c2ccccc2F)cc1	-	0	-	-	-	-
O=c1[nH]c(C(F)(F)F)nc2ccc3ccccc3c12	0	0	0	0	-	-
CCOc1ccc(CC2c3cc(OCC)c(OCC)cc3CCN2C(=O)CN2CCN(C)CC2)cc1OCC (centres undefined)	0	0	0	0	-	-
COc1ccc(-n2c(O)c(/C=N/NS(=O)(=O)c3ccc(C)cc3)c3ccccc3c2=O)cc1OC	0	0	0	0	-	-
COc1cccc(OC)c1C(=O)NC(=O)NNc1cc(C(F)(F)F)cc(C)n1	0	0	40	0	0	0
O=C(COc1cccc2cccnc12)NNC(=S)Nc1ccccc1	0	-	34.7	0	77.1	0
CC(C)Cn1c(N)c(C(=O)COC(=O)C2CC(=O)N(c3ccc4c(c3)OCCO4)C2)c(=O)n(C)c1=O (centres undefined)	0	0	-	0	-	-
Cc1cccc(C2Nc3cccc4cccc(c34)N2)c1	0	0	33	0	0	0
CCc1nnc(NC(=O)CN2C(=O)/C(=C/c3cc(OC)c(OC)c(OC)c3)SC2=S)s1	0	0	33	0	0	0
O=C(CSc1nc2ccccc2c(=O)[nH]1)c1ccc(O)c(O)c1	0	0	65	0	68	0
CCOc1ccccc1OCCn1ncc2ccc(OC)c(OC)c2c1=O	0	0	0	0	-	-
CC(C)=NNc1nc2c(c(=O)[nH]c(=O)n2C)n1CCCc1ccccc1	0	0	36	0	0	0
COc1ccc(NS(=O)(=O)c2ccc(N3CCOCC3)c(N)c2)cc1	-	0	-	-	-	-
O=C(O)c1ccc(Cn2cc(/C=C\[N+](=O)[O-])c3ccccc32)o1	0	0	39	0	0	0
CCCC(=O)N(c1ccc2oc(=O)sc2c1)S(=O)(=O)c1cccs1	-	0	37	0	0	0
O=C(Nc1ccc(NC(=O)C2CCCCC2)nc1)c1cccc(F)c1	0	0	0	-	-	-
O=C1CSC(=S)N1N=Cc1ccc2c(c1)OCO2	-	0	-	-	-	-
Cc1cc(C)c2[nH]c(O)c(N=NC(=S)NCC3CCCO3)c2c1 (centres undefined)	0	0	0	0	-	-
CC(Cl)C(=O)NNC(=O)CNS(=O)(=O)c1ccccc1 (centres undefined)	0	0	44.7	0	0	0
Cc1[nH][nH]c(=O)c1C(c1c(C)[nH][nH]c1=O)c1cn(Cc2ccc(F)cc2)c2ccccc12	-	0	0	0	-	-
CCOc1ccc(C(C)NC(=S)NC2CCCCC2)cc1OCC (centres undefined)	0	0	0	0	-	-
Cc1ccc(S(=O)(=O)N2CC(=O)N3CCN(CCN)C3C2)cc1 (centres undefined)	-	0	-	-	-	-
COC(=O)[C@]1(C)N[C@H](CN(C)C(=O)c2ccccc2)[C@@H]2C(=O)N(C)C(=O)[C@@H]21	-	0	-	-	-	-
CCOC(=O)N1CCN(C(=O)CN(c2cccc(C(F)(F)F)c2)S(=O)(=O)c2ccccc2)CC1	0	0	36.5	0	0	0
Cc1cc(C)c2c(=O)n(CC(=O)Nc3ccc(Br)c(C)c3)sc2n1	0	0	60	0	41	0
SMILES	Calb FLC	Rin1-Abl PPI inh	PfM18AAP inh-1	CTSL1 counter-1	PfM18AAP inh-2	CTSL1 counter-2
CCOC(=O)CSc1nc2ccc(N3CCOCC3)cc2c(=O)n1Cc1ccc2c(c1)OCO2	?	-	37.1	0	0	0
N#Cc1cnn2c(=O)[nH]cnc12	-	0	-	-	-	-
CCOC(=O)c1c(Nc2ccccc2)sc(/C=C2\C=Nc3ccccc32)c1O	0	0	0	0	-	-
CC(C)(C)c1cc(C(=S)N2CCN(CCO)CC2)cc(C(C)(C)C)c1O	0	0	36	0	0	0
CCOc1ccc(C(=S)NC2CCCCC2)cc1OCC	0	0	37	0	0	0
CCNc1nc(NCC)nc(Nn2cnnc2)n1	0	0	32	0	0	0
COc1ccc(C2C(C(C)=O)=C(O)C(=O)N2c2nc3ccccc3s2)cc1OC (centres undefined)	0	0	34	0	0	0
COCCNC(=O)NC1(C(F)(F)F)Oc2ccc(Cl)cc2O1 (centres undefined)	0	0	83	0	61	0
CCN(CC)c1ccc2c(c1)OC(N)=C(C#N)C2c1cccnc1 (centres undefined)	0	0	45	0	0	0
COC(=O)c1ccc(Cn2cc(/C=C\[N+](=O)[O-])c3ccccc32)o1	0	0	0	0	-	-
CCN(C(=O)COC(=O)CCC(=O)c1cccs1)c1c(N)n(Cc2ccccc2)c(=O)[nH]c1=O	0	0	-	0	-	-
CCN(CC(=O)Nc1ccc(NC(C)=O)cc1)C(=O)c1cccc(S(=O)(=O)N2CCCC2)c1	0	0	-	0	-	-
CC(=O)c1cccc(N(CC(=O)Nc2cc(C)cc(C)c2)S(C)(=O)=O)c1	0	0	0	0	-	-
CCC(C)Nc1nnc(SCC(=O)c2c(N)n(C3CC3)c(=O)[nH]c2=O)s1 (centres undefined)	-	0	-	-	-	-
